# Measurements published in PubChem BioAssay.
# Calls of active or inactive are those of the source.
# How the values were obtained:
# [1] = binders of probe aFSTL3 on microarray, primary screen, stem cell growth factor project, biochemical, small-molecule microarray, fluorescence 635/667 (AID 1064); conditions: higher = more signal;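 note: measures binding of the biotinylated anti-FSTL3 antibody to printed compounds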
# [2] = binders from COS7 lysate, DM2A8 probe, primary screen, torsin A project, cell lysate, small-molecule microarray, fluorescence 635/667 (AID 1065); conditions: higher = more signal, COS7 lysate expressing mutant human TOR1A
# [3] = binders of probe aFGF2 on microarray, primary screen, stem cell growth factor project, biochemical, small-molecule microarray, fluorescence 635/667 (AID 1067); conditions: higher = more signal;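 note: measures binding of biotinylated aFGF2 protein to printed compounds on slides; z-score merges feature fluorescence and signal-to-noise across triplicate slides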
# [4] = binders of probe aFGF10 on microarray, primary screen, stem cell growth factor project, biochemical, small-molecule microarray, fluorescence 635/667 (AID 1071); conditions: higher = more signal;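 note: score merges 667 nm spot intensity and signal to noise from triplicate slides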
# [5] = target: Neurogenic locus notch homolog protein 2 (Homo sapiens) (UniProt Q04721); assay: Notch2 binders on small-molecule microarrays, primary screen, biochemical, small-molecule microarray, 635 nm fluorescence, stem cell growth factors (AID 1073); conditions: Notch2 binding, higher = more signal
# [6] = target: Pro-neuregulin-1, membrane-bound isoform (Homo sapiens) (UniProt Q02297); assay: NRG1 binders on small-molecule microarrays, primary screen, psychiatric disease protein project, biochemical, small-molecule microarray, fluorescence 635/667 (AID 1075); conditions: NRG1 binding, 635 nm fluorescence, higher = more signal;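 note: score combines 667 nm spot fluorescence with signal to noise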
# [7] = system: Neuregulin-1 EGF-like domain; assay: binders of neuregulin-1 EGF-like domain, primary screen, biochemical, small-molecule microarray, 635 nm fluorescence (AID 1081); conditions: small-molecule microarray binding, higher = more signal;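 note: binding of the protein to compounds printed on small-molecule microarray slides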
# [8] = FRG1 promoter luciferase signal modulators, primary screen, FRG1 inhibition for FSHD, cell-based, C2C12 myotubes, firefly/Renilla luciferase, luminescence (AID 1084); conditions: higher = more signal, called active from +8 up or from −8 down
# [9] = binders of probe aFST on microarray, primary screen, stem cell growth factor project, biochemical, small-molecule microarray, fluorescence 635/667 (AID 1086); conditions: higher = more signal;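 note: score merges 667 nm fluorescence with signal-to-noise of each printed compound spot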
# [10] = binders of probe aHhip on microarray, primary screen, stem cell growth factor project, biochemical, small-molecule microarray, fluorescence 635/667 (AID 1087); conditions: higher = more signal;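 note: score merges spot fluorescence at 667nm with spot signal to noise ratio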
# [11] = system: PRMT1 (protein arginine N-methyltransferase 1); assay: PRMT1 binders on small-molecule microarrays, primary screen, biochemical, small-molecule microarray, 635 nm fluorescence (AID 1088); conditions: small-molecule microarray binding, higher = more signal;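 note: binding of Prmt1 protein to compounds spotted on small-molecule microarray slides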
# [12] = yeast growth modulation, basal conditions, primary screen, YJM789 clinical isolate, OD600, 24 h (AID 1089);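 note: growth of clinical yeast isolate S. cerevisiae YJM 789 seeded 1000 cells per well; test concentration not given here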; conditions: S. cerevisiae YJM789 growth, higher = more signal, called active from +8 up or from −8 down
# [13] = fission yeast growth modulation, primary screen, strain 972, OD600, 24 h, no modulator (AID 1090);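 note: basal condition with compound alone and no growth modifier present; test concentration not given here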; conditions: S. pombe 972 growth, higher = more signal, called active from +8 up or from −8 down
# [14] = S. cerevisiae growth modulation with rapamycin, primary screen, strain BY4716, OD600, 96 h (AID 1091); conditions: higher = more signal, called active from +8 up or from −8 down; note: test concentration not given here
# [15] = target: Torsin-1A-interacting protein 2 (Homo sapiens) (UniProt Q8NFQ8); assay: LULL1 binders on small-molecule microarray, primary screen, cell lysate, human LULL1 lysate, 635/667 nm fluorescence (AID 1092); conditions: hLULL1 lysate binding, 635 nm fluorescence, higher = more signal;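 note: probe is lysate of COS7 cells overexpressing human LULL1; score merges per-feature 667 nm fluorescence with signal-to-noise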
# [16] = E. coli growth modulation, two-sided OD650, primary screen, E. coli filamentation project, strain DRC41, 24 h (AID 1093); conditions: OD650, 24 h, higher = more signal, called active from +8 up or from −8 down;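 note: MC1000 strain lacking acrAB efflux and sulA so SOS filamentation is blocked; test concentration not given here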
# [17] = small-molecule microarray binders of probe aLefty2, primary screen, biochemical, biotinylated probe, 635/667 nm fluorescence (AID 1094); conditions: higher = more signal;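 note: score merges spot fluorescence near 667 nm with spot signal-to-noise ratio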
# [18] = system: Noggin (protein binding on small-molecule microarray); assay: Noggin binders on small-molecule microarray, primary screen, biochemical, 635/667 nm fluorescence (AID 1095); conditions: 635 nm fluorescence, higher = more signal;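 note: score merges 667 nm feature fluorescence with signal to noise over triplicate slides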
# [19] = target: Neurogenic locus notch homolog protein 3 (Homo sapiens) (UniProt Q9UM47); assay: NOTCH3 binders on small-molecule microarray, primary screen, biochemical, 635/667 nm fluorescence (AID 1096); conditions: NOTCH3 binding, 635 nm fluorescence, higher = more signal
# [20] = small-molecule microarray binders of probe aEGFR, primary screen, biochemical, biotinylated probe, 635/667 nm fluorescence (AID 1097); conditions: higher = more signal;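 note: probe is a biotinylated anti-EGFR antibody binding compounds printed on slides; score combines fluorescence near 667 nm and signal to noise of each spot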
# Pro-neuregulin-1, membrane-bound isoform (Homo sapiens), sequence (Q02297 whole entry, looked up, the tested form may be a part, canonical isoform): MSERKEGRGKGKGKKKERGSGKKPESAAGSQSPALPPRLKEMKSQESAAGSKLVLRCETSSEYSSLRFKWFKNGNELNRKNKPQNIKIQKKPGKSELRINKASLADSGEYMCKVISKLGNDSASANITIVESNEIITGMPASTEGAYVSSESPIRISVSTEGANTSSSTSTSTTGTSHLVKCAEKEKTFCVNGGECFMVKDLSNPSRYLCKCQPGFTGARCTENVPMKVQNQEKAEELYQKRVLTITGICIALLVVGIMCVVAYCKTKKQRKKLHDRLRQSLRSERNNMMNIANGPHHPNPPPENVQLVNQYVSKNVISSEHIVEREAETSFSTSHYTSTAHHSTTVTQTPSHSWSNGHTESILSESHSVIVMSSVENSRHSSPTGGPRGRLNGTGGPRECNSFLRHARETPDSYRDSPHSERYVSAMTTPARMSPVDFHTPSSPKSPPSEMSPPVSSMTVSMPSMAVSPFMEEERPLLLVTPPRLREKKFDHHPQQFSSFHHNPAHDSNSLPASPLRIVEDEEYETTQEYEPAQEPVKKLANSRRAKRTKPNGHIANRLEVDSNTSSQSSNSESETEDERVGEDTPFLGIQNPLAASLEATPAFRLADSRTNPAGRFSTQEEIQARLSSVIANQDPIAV
# Neurogenic locus notch homolog protein 2 (Homo sapiens), sequence (Q04721 whole entry, looked up, canonical isoform): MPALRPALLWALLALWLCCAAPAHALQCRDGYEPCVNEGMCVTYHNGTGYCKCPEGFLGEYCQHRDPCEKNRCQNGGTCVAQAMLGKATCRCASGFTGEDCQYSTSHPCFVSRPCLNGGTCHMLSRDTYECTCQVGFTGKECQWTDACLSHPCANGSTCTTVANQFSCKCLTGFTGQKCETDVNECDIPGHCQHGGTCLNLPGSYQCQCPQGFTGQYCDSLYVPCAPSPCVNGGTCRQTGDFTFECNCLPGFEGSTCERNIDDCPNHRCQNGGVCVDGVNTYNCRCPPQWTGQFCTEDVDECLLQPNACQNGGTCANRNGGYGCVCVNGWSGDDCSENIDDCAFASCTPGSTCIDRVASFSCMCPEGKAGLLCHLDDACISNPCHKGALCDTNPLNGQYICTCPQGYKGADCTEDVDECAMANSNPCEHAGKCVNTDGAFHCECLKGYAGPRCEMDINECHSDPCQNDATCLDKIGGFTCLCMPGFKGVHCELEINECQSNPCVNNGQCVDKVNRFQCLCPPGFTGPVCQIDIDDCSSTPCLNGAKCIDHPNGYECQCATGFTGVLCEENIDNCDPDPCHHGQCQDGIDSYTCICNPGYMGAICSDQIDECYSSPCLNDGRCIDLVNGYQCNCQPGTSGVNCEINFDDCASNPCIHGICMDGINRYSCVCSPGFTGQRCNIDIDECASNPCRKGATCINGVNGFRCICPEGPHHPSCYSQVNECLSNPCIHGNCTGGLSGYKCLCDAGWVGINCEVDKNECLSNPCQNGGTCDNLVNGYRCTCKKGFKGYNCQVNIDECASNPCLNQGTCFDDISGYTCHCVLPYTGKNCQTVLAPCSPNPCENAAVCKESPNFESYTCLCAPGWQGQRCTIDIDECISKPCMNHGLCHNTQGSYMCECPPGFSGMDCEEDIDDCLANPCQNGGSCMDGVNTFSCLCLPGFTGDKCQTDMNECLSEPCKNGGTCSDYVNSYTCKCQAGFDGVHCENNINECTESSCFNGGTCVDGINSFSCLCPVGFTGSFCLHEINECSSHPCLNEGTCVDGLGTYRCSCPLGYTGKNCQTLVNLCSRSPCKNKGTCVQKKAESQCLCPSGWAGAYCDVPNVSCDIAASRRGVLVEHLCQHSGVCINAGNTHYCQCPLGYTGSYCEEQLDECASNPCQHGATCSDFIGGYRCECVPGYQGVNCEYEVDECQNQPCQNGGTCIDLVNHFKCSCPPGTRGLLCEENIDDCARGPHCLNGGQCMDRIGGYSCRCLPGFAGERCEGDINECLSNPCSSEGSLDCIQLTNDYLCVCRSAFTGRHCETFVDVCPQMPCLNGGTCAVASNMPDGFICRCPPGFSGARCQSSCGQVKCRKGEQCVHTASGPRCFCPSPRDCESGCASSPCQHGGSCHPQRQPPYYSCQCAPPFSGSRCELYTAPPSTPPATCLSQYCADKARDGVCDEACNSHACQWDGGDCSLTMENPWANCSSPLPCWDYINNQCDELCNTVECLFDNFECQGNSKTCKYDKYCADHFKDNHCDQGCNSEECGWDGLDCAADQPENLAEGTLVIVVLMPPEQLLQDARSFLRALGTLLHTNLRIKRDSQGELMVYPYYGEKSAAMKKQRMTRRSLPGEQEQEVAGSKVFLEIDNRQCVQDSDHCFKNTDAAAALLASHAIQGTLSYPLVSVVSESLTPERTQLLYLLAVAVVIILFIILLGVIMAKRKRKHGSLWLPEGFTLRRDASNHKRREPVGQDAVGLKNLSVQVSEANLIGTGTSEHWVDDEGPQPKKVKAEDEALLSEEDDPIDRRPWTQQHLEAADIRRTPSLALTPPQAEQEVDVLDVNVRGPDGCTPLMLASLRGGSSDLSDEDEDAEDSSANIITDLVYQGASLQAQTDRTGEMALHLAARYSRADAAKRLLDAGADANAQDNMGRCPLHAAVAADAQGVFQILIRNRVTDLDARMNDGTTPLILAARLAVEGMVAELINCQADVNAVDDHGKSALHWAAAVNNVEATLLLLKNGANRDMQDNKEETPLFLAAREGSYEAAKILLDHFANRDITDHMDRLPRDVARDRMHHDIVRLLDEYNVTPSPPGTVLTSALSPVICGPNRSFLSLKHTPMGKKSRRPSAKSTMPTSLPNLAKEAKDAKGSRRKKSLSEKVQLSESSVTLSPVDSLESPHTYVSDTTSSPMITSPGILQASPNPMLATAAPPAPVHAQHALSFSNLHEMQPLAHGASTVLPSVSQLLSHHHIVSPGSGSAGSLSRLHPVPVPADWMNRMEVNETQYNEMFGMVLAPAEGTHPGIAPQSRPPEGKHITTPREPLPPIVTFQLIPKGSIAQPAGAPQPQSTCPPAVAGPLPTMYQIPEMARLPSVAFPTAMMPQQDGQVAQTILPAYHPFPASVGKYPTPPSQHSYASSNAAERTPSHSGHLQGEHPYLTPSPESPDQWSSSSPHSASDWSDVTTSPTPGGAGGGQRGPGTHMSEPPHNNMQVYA
# Torsin-1A-interacting protein 2 (Homo sapiens), sequence (Q8NFQ8 whole entry, looked up): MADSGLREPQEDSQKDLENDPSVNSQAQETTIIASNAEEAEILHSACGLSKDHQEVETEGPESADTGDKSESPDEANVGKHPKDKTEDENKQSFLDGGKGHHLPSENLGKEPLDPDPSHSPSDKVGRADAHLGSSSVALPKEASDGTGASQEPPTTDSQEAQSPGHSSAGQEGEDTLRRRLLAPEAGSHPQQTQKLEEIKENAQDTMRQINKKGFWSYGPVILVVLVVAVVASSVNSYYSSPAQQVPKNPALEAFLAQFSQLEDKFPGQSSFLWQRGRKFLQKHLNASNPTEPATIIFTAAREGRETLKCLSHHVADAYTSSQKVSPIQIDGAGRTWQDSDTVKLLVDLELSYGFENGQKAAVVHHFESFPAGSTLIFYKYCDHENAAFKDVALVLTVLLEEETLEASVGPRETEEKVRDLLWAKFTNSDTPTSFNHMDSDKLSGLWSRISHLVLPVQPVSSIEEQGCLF
structure (smiles),measurement,setting,value
C=CCOC(=O)[C@H]1[C@@H]2C(=O)O[C@@H](c3ccccc3)[C@@H](c3ccccc3)N2[C@@H](c2ccc(OCCOC(=O)[C@H]3C[C@H]4C(=O)N[C@@H](CCCC[N+](C)(C)C)C(=O)N4[C@H]3c3ccc(O)cc3)cc2)[C@]12C(=O)Nc1ccc(I)cc12,composite z-score,[1],-0.301
same,composite z-score,[2],1.33
same,composite z-score,[3],-0.0904
same,composite z-score,[4],-0.333
same,composite z-score,[5],-0.295
same,composite z-score,[6],2.05
same,composite z-score,[7],0.595
same,z-score,[8],2.93 (inactive)
same,composite z-score,[9],-0.333
same,composite z-score,[10],0.6
same,composite z-score,[11],1.36
same,z-score,[12],0.318 (inactive)
same,z-score,[13],-0.503 (inactive)
same,z-score,[14],0.467 (inactive)
same,composite z-score,[15],1.14
same,z-score,[16],-0.173 (inactive)
same,composite z-score,[17],0.331
same,composite z-score,[18],0.733
same,composite z-score,[19],0.209
same,composite z-score,[20],0.0304
C=CCNC(=O)[C@@H]1[C@H]2C(=O)O[C@H](c3ccccc3)[C@H](c3ccccc3)N2[C@H](c2ccc(OCCO)cc2)[C@@]12C(=O)Nc1ccc(C#CCC(C(=O)OC)C(=O)OC)cc12,composite z-score,[1],0.148
same,composite z-score,[2],0.694
same,composite z-score,[3],0.0185
same,composite z-score,[4],0.721
same,composite z-score,[5],0.89
same,composite z-score,[6],1.81
same,composite z-score,[7],1.3
same,z-score,[8],0.141 (inactive)
same,composite z-score,[9],0.452
same,composite z-score,[10],0.0505
same,composite z-score,[11],1.53
same,z-score,[12],1.87 (inactive)
same,z-score,[13],2.03 (inactive)
same,z-score,[14],3.83 (inactive)
same,composite z-score,[15],3.04
same,z-score,[16],1.92 (inactive)
same,composite z-score,[17],0.0869
same,composite z-score,[18],1.31
same,composite z-score,[19],0.981
same,composite z-score,[20],-0.0466
CC(=O)n1cc(C(O)C2C=CC3C(=O)N(c4ccccc4)C(=O)C3N2Nc2ccc([N+](=O)[O-])cc2)c2ccccc21 (stereo not given),composite z-score,[1],0.889
same,composite z-score,[2],1.44
same,composite z-score,[3],-0.0605
same,composite z-score,[4],-0.0938
same,composite z-score,[5],1.24
same,composite z-score,[6],1.23
same,composite z-score,[7],1.22
same,z-score,[8],-0.438 (inactive)
same,composite z-score,[9],1.02
same,composite z-score,[10],0.0274
same,composite z-score,[11],1.45
same,z-score,[12],-0.701 (inactive)
same,z-score,[13],0.451 (inactive)
same,z-score,[14],2.05 (inactive)
same,composite z-score,[15],3.28
same,z-score,[16],-0.567 (inactive)
same,composite z-score,[17],0.534
same,composite z-score,[18],-0.386
same,composite z-score,[19],1.06
same,composite z-score,[20],-0.0355
O=C1NC(=O)C2C1C=CC(C(O)c1cccs1)N2Nc1ccc(Cl)cc1Cl (stereo not given),composite z-score,[1],0.709
same,composite z-score,[2],-0.232
same,composite z-score,[3],-0.0647
same,composite z-score,[4],0.0409
same,composite z-score,[5],-0.0246
same,composite z-score,[6],1.25
same,composite z-score,[7],1.14
same,z-score,[8],0.224 (inactive)
same,composite z-score,[9],0.0983
same,composite z-score,[10],-0.191
same,composite z-score,[11],0.407
same,z-score,[12],1.01 (inactive)
same,z-score,[13],0.186 (inactive)
same,z-score,[14],1.74 (inactive)
same,composite z-score,[15],2.37
same,z-score,[16],-0.0056 (inactive)
same,composite z-score,[17],-0.0333
same,composite z-score,[18],-0.394
same,composite z-score,[19],-0.23
same,composite z-score,[20],-0.0476
O=C1C[C@@](C(=O)NCCN2CCOCC2)(c2ccc([N+](=O)[O-])cc2)[C@@H](c2ccc(CO)cc2I)N1CC12CC3CC(CC(C3)C1)C2,composite z-score,[1],-0.168
same,composite z-score,[2],0.47
same,composite z-score,[3],0.0232
same,composite z-score,[4],0.569
same,composite z-score,[5],0.926
same,composite z-score,[6],1.64
same,composite z-score,[7],1.37
same,z-score,[8],-2.84 (inactive)
same,composite z-score,[9],0.45
same,composite z-score,[10],0.192
same,composite z-score,[11],1.54
same,z-score,[12],-24.9 (active)
same,z-score,[13],-5.93 (inactive)
same,z-score,[14],0.0788 (inactive)
same,composite z-score,[15],3.2
same,z-score,[16],-0.981 (inactive)
same,composite z-score,[17],-0.112
same,composite z-score,[18],1.2
same,composite z-score,[19],1.08
same,composite z-score,[20],-0.0381
CCOC(=O)C1=C[C@@H](C(C)(C)C)N(S(=O)(=O)c2ccc(C)cc2)[C@H]1c1ccc(F)cc1,composite z-score,[1],-0.272
same,composite z-score,[2],0.59
same,composite z-score,[3],0.0434
same,composite z-score,[4],0.619
same,composite z-score,[5],1.59
same,composite z-score,[6],-0.11
same,composite z-score,[7],0.69
same,z-score,[8],-0.705 (inactive)
same,composite z-score,[9],1.05
same,composite z-score,[10],-0.0324
same,composite z-score,[11],1.5
same,z-score,[12],0.518 (inactive)
same,z-score,[13],1.95 (inactive)
same,z-score,[14],1.92 (inactive)
same,composite z-score,[15],3.07
same,z-score,[16],-1.02 (inactive)
same,composite z-score,[17],-0.0341
same,composite z-score,[18],0.989
same,composite z-score,[19],1.07
same,composite z-score,[20],-0.0004
COc1ccccc1CN1C(=O)c2ccccc2[C@@]2(Cc3ccccc3N(CC(C)C)C2=O)[C@@H]1c1ccc(CO)cc1,composite z-score,[1],-0.211
same,composite z-score,[2],-0.44
same,composite z-score,[3],-0.0543
same,composite z-score,[4],0.134
same,composite z-score,[5],-0.304
same,composite z-score,[6],-0.0503
same,composite z-score,[7],-0.738
same,z-score,[8],-0.0845 (inactive)
same,composite z-score,[9],-0.595
same,composite z-score,[10],-0.0994
same,composite z-score,[11],0.545
same,z-score,[12],-0.928 (inactive)
same,z-score,[13],0.189 (inactive)
same,z-score,[14],-1.03 (inactive)
same,composite z-score,[15],-0.359
same,z-score,[16],-0.0514 (inactive)
same,composite z-score,[17],-0.122
same,composite z-score,[18],-0.19
same,composite z-score,[19],-0.285
same,composite z-score,[20],-0.127
[N-]=[N+]=Nc1ccccc1[C@H]1OC(c2ccc(OCCCO)cc2)=N[C@@]1(CCS(=O)(=O)c1ccccc1)C(=O)NCC(O)CO (stereo not given in full),composite z-score,[1],0.408
same,composite z-score,[2],0.652
same,composite z-score,[3],0.0367
same,composite z-score,[4],0.543
same,composite z-score,[5],1.35
same,composite z-score,[6],1.75
same,composite z-score,[7],1.3
same,z-score,[8],5.85 (inactive)
same,composite z-score,[9],1.1
same,composite z-score,[10],-0.283
same,composite z-score,[11],0.976
same,z-score,[12],-0.733 (inactive)
same,z-score,[13],-0.213 (inactive)
same,z-score,[14],0.803 (inactive)
same,composite z-score,[15],3.64
same,z-score,[16],-0.168 (inactive)
same,composite z-score,[17],0.207
same,composite z-score,[18],0.108
same,composite z-score,[19],0.244
same,composite z-score,[20],-0.111
O=C(CS)NCCCCCCNC(=O)[C@@H]1C[C@@H]2C(=O)NCC(=O)N2[C@@H]1c1cccc(OCCO)c1,composite z-score,[1],0.35
same,composite z-score,[2],0.024
same,composite z-score,[3],-0.0768
same,composite z-score,[4],-0.294
same,composite z-score,[5],-0.599
same,composite z-score,[6],0.668
same,composite z-score,[7],1.46
same,z-score,[8],0.688 (inactive)
same,composite z-score,[9],-0.528
same,composite z-score,[10],-0.274
same,composite z-score,[11],1.01
same,z-score,[12],0.309 (inactive)
same,z-score,[13],0.156 (inactive)
same,z-score,[14],0.616 (inactive)
same,composite z-score,[15],3.09
same,z-score,[16],0.456 (inactive)
same,composite z-score,[17],-0.327
same,composite z-score,[18],-0.07
same,composite z-score,[19],0.188
same,composite z-score,[20],-0.0662
NC(=O)NCC#Cc1ccc2c(c1)[C@]1(C(=O)N2)[C@H](C(=O)Nc2nc3ccccc3s2)[C@H]2C(=O)O[C@H](c3ccccc3)[C@H](c3ccccc3)N2[C@@H]1c1ccccc1OCCO,composite z-score,[1],1.85
same,composite z-score,[2],0.407
same,composite z-score,[3],0.0863
same,composite z-score,[4],1.01
same,composite z-score,[5],1.03
same,composite z-score,[6],1.57
same,composite z-score,[7],0.406
same,z-score,[8],1.62 (inactive)
same,composite z-score,[9],1.39
same,composite z-score,[10],-0.0478
same,composite z-score,[11],1.54
same,z-score,[12],1.17 (inactive)
same,z-score,[13],1.33 (inactive)
same,z-score,[14],3.48 (inactive)
same,composite z-score,[15],3.85
same,z-score,[16],1.5 (inactive)
same,composite z-score,[17],-0.351
same,composite z-score,[18],1.61
same,composite z-score,[19],1.06
same,composite z-score,[20],0.506
